Inconclusive results are not listed. Calls of active or inactive are those of the source. Unless noted, calls follow the shape of the dose curve; as a rule, active = well fitted curve in the direction sought with a large enough effect; inconclusive = small, poorly fitted or top-dose-only effect, or another doubt; inactive = no such curve, though single readings can be large; an effect the other way counts as inactive or inconclusive.
Experiments:
[1] = P-glycoprotein substrates identified in KB-3-1 adenocarcinoma cell line, qHTS therapeutic library screen (AID 1346986); also: nearly all actives have a fitted effect of over 60% in size;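 also: potency is read from the fitted curve at half-maximal effect; potency is for cytotoxicity meaning loss of cell viability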
Outline: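 Cells seeded 500/well in DMEM/10% FCS; compounds pinned in dose-response; 72 h incubation; CellTiter-Glo added, 5 min, luminescence. KB-8-5-11 run ±tariquidar to test reversal of P-gp resistance.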

[2] = P-glycoprotein substrates identified in KB-8-5-11 adenocarcinoma cell line, qHTS therapeutic library screen (AID 1346987); also: nearly all actives have a fitted effect of over 65% in size; also: potency is read from the fitted curve at half-maximal effect
Outline: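 Steps: plate 500 KB-8-5-11 cells/well in DMEM + 10% FCS (colchicine removed); pin compounds in dose-response; incubate 72 h, 37 degree C, 5% CO2; add CellTiter-Glo, 5 min; read luminescence.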

[3] = Primary qHTS for inhibitors of nuclear receptor binding SET domain protein 2 (NSD2) in an isogenic RCH-ACV NSD2 p.E1099K mutant (9B) (AID 1645876); also: nearly all actives have a fitted effect of over 70% in size; also: potency is read from the fitted curve at half-maximal effect
[4] = Primary qHTS for inhibitors of nuclear receptor binding SET domain protein 2 (NSD2) in an RCH-ACV wild type WT cells (2C) (AID 1645877); also: nearly all actives have a fitted effect of over 70% in size; also: potency is read from the fitted curve at half-maximal effect
[5] = biological target: Glutathione peroxidase 1 (Homo sapiens) (UniProt P07203); test: Primary qHTS Assay for Inhibitors of Recombinant Selenoprotein Glutathione Peroxidase 1 (GPX1) (AID 1845191); also: nearly all actives have a fitted effect of over 65% in size
Outline: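 10 nM GPX1 + cpd, 30 min RT; start w/ 1 mM GSH, 0.5 mM cumene hydroperoxide, 0.5 mM NADPH, 100 nM GR, 0.01% BSA; buffer 50 mM Tris-HCl pH 7.5, 2 mM EDTA, 150 mM NaCl; Fl 340/450, 0 & 15 min.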

[6] = NCATS anti-infectives library activity on HEK293 viability as a counter-qHTS vs the C. elegans viability qHTS (AID 1745854);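 also: HEK293 cells exposed to compounds for 24 hr before the viability read; % is scaled to controls: 0 for no effect and ±100 for the full control effect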
Outline: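 Compounds were acoustically plated (several concentrations, 1:5, final up to 41.7 uM), then 1500 HEK293 cells added per well and incubated 24 hr at 37C, 5% CO2. CellTiter-Glo was added and luminescence read after 10 min.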

[7] = biological target: Catechol O-methyltransferase (Homo sapiens) (UniProt P21964); test: Confirmatory Screen for Target Class Profiling of Small Molecule Inhibitors of Methyltransferases (AID 1745852; calls by dose curve; also: potency is read from the fitted curve at half-maximal effect); settings: MTase-Glo luminescence, SAH detection, recombinant enzyme; measured here: COMT max response; stronger effect = lower value
[8] = biological target: Guanidinoacetate N-methyltransferase (Homo sapiens) (UniProt Q14353); test: as above; settings: activity change, negative = inhibition: at 57.3 µM (top of the series) unless noted
[9] = biological target: Nicotinamide N-methyltransferase (Homo sapiens) (UniProt P40261); test: as above; settings: MTase-Glo luminescence, SAH detection, recombinant enzyme; measured here: NNMT max response; stronger effect = lower value
[10] = biological target: Phenylethanolamine N-methyltransferase (Homo sapiens) (UniProt P11086); test: as above; settings: MTase-Glo luminescence, SAH detection, recombinant enzyme; measured here: PNMT max response; stronger effect = lower value
Sequence of Phenylethanolamine N-methyltransferase (Homo sapiens) (P11086 whole entry, looked up): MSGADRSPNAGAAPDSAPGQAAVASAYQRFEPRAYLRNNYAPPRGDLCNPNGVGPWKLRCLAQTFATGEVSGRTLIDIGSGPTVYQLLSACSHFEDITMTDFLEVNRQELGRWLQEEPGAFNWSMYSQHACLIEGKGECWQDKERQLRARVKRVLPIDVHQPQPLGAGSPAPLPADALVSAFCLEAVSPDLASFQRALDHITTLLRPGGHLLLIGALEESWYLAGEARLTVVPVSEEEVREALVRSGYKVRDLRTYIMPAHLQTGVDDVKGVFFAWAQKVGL

Sequence of Glutathione peroxidase 1 (Homo sapiens) (P07203 whole entry, looked up): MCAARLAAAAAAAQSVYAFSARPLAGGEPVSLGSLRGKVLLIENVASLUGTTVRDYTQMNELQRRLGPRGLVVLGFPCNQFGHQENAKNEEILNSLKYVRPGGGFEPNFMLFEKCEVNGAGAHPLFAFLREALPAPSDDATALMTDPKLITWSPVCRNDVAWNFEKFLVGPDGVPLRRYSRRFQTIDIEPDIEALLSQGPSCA
Sequence of Nicotinamide N-methyltransferase (Homo sapiens) (P40261 whole entry, looked up): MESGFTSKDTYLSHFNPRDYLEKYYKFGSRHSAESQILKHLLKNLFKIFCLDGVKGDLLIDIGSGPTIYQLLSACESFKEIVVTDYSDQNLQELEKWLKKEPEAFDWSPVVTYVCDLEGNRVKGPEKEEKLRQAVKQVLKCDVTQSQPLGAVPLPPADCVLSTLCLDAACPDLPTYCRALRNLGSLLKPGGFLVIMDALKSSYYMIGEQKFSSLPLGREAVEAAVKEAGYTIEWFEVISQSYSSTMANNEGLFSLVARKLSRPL
Sequence of Catechol O-methyltransferase (Homo sapiens) (P21964 whole entry, looked up): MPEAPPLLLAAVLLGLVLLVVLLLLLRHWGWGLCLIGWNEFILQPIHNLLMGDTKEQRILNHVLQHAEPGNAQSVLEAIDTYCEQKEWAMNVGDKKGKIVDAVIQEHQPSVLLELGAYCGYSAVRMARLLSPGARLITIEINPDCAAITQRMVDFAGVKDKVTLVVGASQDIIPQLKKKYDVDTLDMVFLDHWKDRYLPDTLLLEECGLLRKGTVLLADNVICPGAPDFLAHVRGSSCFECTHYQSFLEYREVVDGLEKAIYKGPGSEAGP

## CN[C@H]1CCN(C(=O)c2ccc(Nc3ncc(F)c(-c4cnc(C)n4C(C)C)n3)cc2)C1
[1]
  Potency: 58 nM (active)
[2]
  Potency: 6510 nM (active)
[3]
  Potency: 92 nM (active)
[4]
  Potency: 116 nM (active)
[5]
  Potency: inactive

## CC(C)C(=O)OC[C@@]1(N=[N+]=[N-])O[C@@H](n2ccc(N)nc2=O)[C@H](OC(=O)C(C)C)[C@@H]1OC(=O)C(C)C
[1]
  Potency: inactive
[2]
  Potency: inactive
[3]
  Potency: inactive
[4]
  Potency: inactive
[6]
  outcome: inactive

## Cc1cc(Nc2cc(C)c(C#N)c(NC(C)CCCC(C)(C)O)n2)n[nH]1 (centres undefined)
[1]
  Potency: 1460 nM (active)
[2]
  Potency: 1300 nM (active)
[3]
  Potency: 1030 nM (active)
[4]
  Potency: 1160 nM (active)
[5]
  Potency: inactive

## CC(C)C(=O)OC[C@H]1O[C@@H](n2ccc(N)nc2=O)[C@](C)(F)[C@@H]1OC(=O)C(C)C
[1]
  Potency: inactive
[2]
  Potency: inactive
[3]
  Potency: inactive
[4]
  Potency: inactive
[6]
  outcome: inactive

## Cc1ccc(Cl)cc1NC(=O)c1nc[nH]c1C(=O)Nc1nc2ccccc2[nH]1
[1]
  Potency: inactive
[2]
  Potency: inactive
[3]
  Potency: inactive
[4]
  Potency: inactive
[5]
  Potency: inactive

## BrC1C(Br)C(Br)C(Br)C(Br)C1Br (centres undefined)
[1]
  Potency: inactive
[2]
  Potency: inactive
[3]
  Potency: inactive
[4]
  Potency: inactive
[5]
  Potency: inactive

## Nc1nc(N)c2nc(-c3cccc(O)c3)cnc2n1
[1]
  Potency: 5800 nM (active)
[2]
  Potency: 7310 nM (active)
[3]
  Potency: 1640 nM (active)
[4]
  Potency: 1460 nM (active)
[5]
  Potency: inactive

## O=C(Nc1cccc(Nc2cc(Nc3cccc(C(F)(F)F)c3)ncn2)c1)C1CC1
[1]
  Potency: 920 nM (active)
[2]
  Potency: 920 nM (active)
[3]
  Potency: 731 nM (active)
[4]
  Potency: 920 nM (active)
[7]
  activity: -58%
[8]
  Potency: 21500 nM (active)
[9]
  activity: -68.1%
[10]
  activity: -61.4%
[5]
  Potency: inactive

## CC/C=C\CC1C(=O)CCC1CC(=O)OC (centres undefined)
[1]
  Potency: inactive
[2]
  Potency: inactive
[3]
  Potency: inactive
[4]
  Potency: inactive
[5]
  Potency: inactive

## COc1cc2ncnc(Sc3nnc(C)s3)c2cc1OC
[1]
  Potency: 18400 nM (active)
[2]
  Potency: 16400 nM (active)
[3]
  Potency: 2910 nM (active)
[4]
  Potency: 3260 nM (active)
[5]
  Potency: inactive

## Cc1cc(Nc2nn(-c3ccccc3)c(=O)c3ccccc23)n[nH]1
[1]
  Potency: 6510 nM (active)
[2]
  Potency: 11600 nM (active)
[3]
  Potency: 1160 nM (active)
[4]
  Potency: 1030 nM (active)
[5]
  Potency: inactive

## CCN(CC)CCNc1ccc2ncn3c4ccc(O)cc4c(=O)c1c23
[1]
  Potency: 1300 nM (active)
[2]
  Potency: 1300 nM (active)
[3]
  Potency: 65.1 nM (active)
[4]
  Potency: 58 nM (active)
[5]
  Potency: inactive

## CCCCCC1CC1CC1CC1CCCCCCCC(=O)O (centres undefined)
[1]
  Potency: inactive
[2]
  Potency: inactive
[3]
  Potency: inactive
[4]
  Potency: inactive
[5]
  Potency: inactive

## COc1cc(OC)c(/C=C2\C(=O)Nc3ccccc32)c(OC)c1
[1]
  Potency: 920 nM (active)
[2]
  Potency: 920 nM (active)
[3]
  Potency: 1030 nM (active)
[4]
  Potency: 920 nM (active)
[5]
  Potency: inactive

## COC(=O)C#Cc1ccc([N+](=O)[O-])cc1
[1]
  Potency: 13000 nM (active)
[2]
  Potency: 18400 nM (active)
[3]
  Potency: 4610 nM (active)
[4]
  Potency: 4110 nM (active)
[5]
  Potency: inactive

— PubChem BioAssay (NCATS)
